Screening results from PubChem BioAssay.
BaF3 parental = reduces parental Ba/F3 cell viability, JAK2V617F counter-screen | CellTiter-Glo ATP luminescence | actives 1.1% (n = 220,000) | inhibition, % at 5.6 µM;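 active = inhibition above a per-campaign cutoff, the mean inhibition of all tested compounds plus 3 SD, cut at about 27% in these data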;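 also: 0% = DMSO wells and 100% = JAK Inhibitor I control wells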
aSyn UTR inh = 5' untranslated region of α-synuclein, MLPCN primary screen. alpha-synuclein 5'UTR reporter, inhibitor activity. inhibition, % (tested at 7.5 µM). actives 0.82% (n = 300,000). AID 1813; in the data active = inhibition above about 60%; inconclusive = no clear call, values can overlap the other calls;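 also: H4 neuroglioblastoma cells stably carrying SNCA 5'UTR luciferase fusion; 0% = DMSO wells and 100% = positive control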
IEC-6 cytotox = counter-screen for KLF5 inhibitors: cytotoxicity in IEC-6 cells. IEC-6 cytotoxicity, luminescence viability. inhibition, % at 5 µM. actives 0.78% (n = 290,000). AID 1825;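 also: 0% = plate median of test compound wells and 100% = cytotoxic reference compound wells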
APP 5UTR inh = APP translation inhibition | SH-SY5Y APP 5'UTR-luciferase reporter, luminescence | inhibition, % at 2 µM | actives 0.82% (n = 190,000) | AID 1285;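 active = inhibition above a set limit, derived from the sample mean plus 3 SD, cut at about 45% in these data; inconclusive = one replicate passes the limit while the other fails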
KLF5 inh = kruppel-like factor 5 inhibition; DLD-1 KLF5 promoter-luciferase reporter, luminescence; inhibition, % at 5 µM; actives 0.23% (n = 290,000);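 active = inhibition above a per-plate limit of that plate's mean compound inhibition plus 3 SD, cut at about 60% in these data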;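 also: 0% = DMSO wells and 100% = LY294002 at 200 µM; higher means less KLF5 promoter-driven luciferase light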
Ba/F3 V617F tox = loss of viability in JAK2V617F-driven Ba/F3 cells; Ba/F3 EpoR-JAK2V617F viability, ATP luminescence; inhibition, % at 5.6 µM; actives 1.1% (n = 220,000); AID 1446;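 active = inhibition above the campaign mean plus 3 SD over all tested compounds, cut at about 24% in these data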;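 also: cytokine-independent growth of Ba/F3 cells driven by EpoR plus mutant JAK2; 0% = DMSO-treated cells and 100% = JAK inhibitor I control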
IEC-6 tox confirm = IEC-6 cytotoxicity, confirmation assay; shares compounds with IEC-6 cytotox; IEC-6 rat intestinal epithelial viability, luminescence; inhibition, % at 5 µM; actives 63% (n = 1,900); AID 1907;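 also: 0% = vehicle and 100% = reference cytotoxic drug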
* marks the source's active call; other numbers are inactive results. The list is not random: actives were taken first. Their share in the collection is about 2.2%. Rule as the data show it, unless noted: active = inhibition above about 22%; inactive = the rest.

Screening COc1ccc(N2CC(C(=O)Nc3ccccc3C(=O)NC3CC3)CC2=O)cc1 (stereo unspecified) returned aSyn UTR inh 15.5, IEC-6 cytotox 1.1 and KLF5 inh -18.4.
COc1cccc(-c2nnc(Nc3nc4c(F)cccc4s3)o2)c1 was read as BaF3 parental 1.9, aSyn UTR inh -145.4, IEC-6 cytotox -2.6, APP 5UTR inh -49.1, KLF5 inh -74.1 and Ba/F3 V617F tox 0.1.
`O=C(NC(=S)Nc1ccc2[nH]c(=O)[nH]c2c1)c1cccc(F)c1` gave aSyn UTR inh 5.5, IEC-6 cytotox -2.0 and KLF5 inh -36.0.
For Cc1cnc(CNC(=O)CC2C(=O)NCCN2Cc2cccc(F)c2F)cn1 (stereo unspecified) the results were aSyn UTR inh -18.4, IEC-6 cytotox 2.7 and KLF5 inh -10.2.
CCCc1cc(NCc2ccccn2)n2nc(C)c(-c3ccccc3)c2n1 was read as BaF3 parental 3.5, aSyn UTR inh -8.2, IEC-6 cytotox 46.9*, KLF5 inh -37.2, Ba/F3 V617F tox 9.4 and IEC-6 tox confirm 12.9.
For CCCN(Cc1cc2ccc(C)cc2[nH]c1=O)C(=O)c1cccnc1 the results were BaF3 parental 10.2, aSyn UTR inh 17.2, IEC-6 cytotox -0.7, APP 5UTR inh -12.6, KLF5 inh -22.5 and Ba/F3 V617F tox 3.1.
`COc1ccc(C(=O)/C=C2/C(=O)Nc3ccccc32)cc1` gave aSyn UTR inh -98.9, IEC-6 cytotox 2.4 and KLF5 inh -20.5.
`CCOc1cc(/C=C(/NC(C)=O)C(=O)O)cc(Cl)c1OCc1ccc(Br)cc1` gave BaF3 parental -1.9, aSyn UTR inh -0.4, IEC-6 cytotox 26.2*, KLF5 inh -20.4, Ba/F3 V617F tox 4.2 and IEC-6 tox confirm 2.0.
For CCOc1ccc(-n2c(-c3ccc(OC)cc3)c[n+]3c2CCCCC3)cc1 the results were BaF3 parental 73.7*, aSyn UTR inh 19.6, IEC-6 cytotox 22.3*, APP 5UTR inh 6.9, KLF5 inh -15.6, Ba/F3 V617F tox 97.1* and IEC-6 tox confirm 26.5*.
For COc1ccc(/C=C(\CC(=O)O)c2nc3ccccc3s2)cc1O the results were BaF3 parental 4.3, aSyn UTR inh -8.8, IEC-6 cytotox 6.9, APP 5UTR inh -14.4, KLF5 inh -19.9 and Ba/F3 V617F tox -1.6.
COc1ccc(C(=O)C2CCCN(Cc3cccc4c3OCO4)C2)cc1OC (stereo unspecified) was read as BaF3 parental 5.9, aSyn UTR inh 23.8, IEC-6 cytotox 1.3, APP 5UTR inh 6.2, KLF5 inh -11.3 and Ba/F3 V617F tox 4.7.
For CC(C)c1nnc(NC(=O)c2nc(S(=O)(=O)Cc3ccccc3)ncc2Cl)s1 the results were aSyn UTR inh -81.3, IEC-6 cytotox 41.5*, KLF5 inh 18.2 and IEC-6 tox confirm -1.1.
`CCc1nnc(NC(=O)c2ccc(S(=O)(=O)N(CC)Cc3ccccc3)cc2)o1` gave BaF3 parental 6.4, aSyn UTR inh 9.3, IEC-6 cytotox 26.4*, APP 5UTR inh 14.7, KLF5 inh 23.4, Ba/F3 V617F tox 0.5 and IEC-6 tox confirm 2.2.
O=C(CN1C(=O)NC(c2ccccc2)(c2ccccc2)C1=O)NCCNCCO was read as aSyn UTR inh 6.6, IEC-6 cytotox 0.3 and KLF5 inh -28.0.
`Cc1ccc(NC(=O)[C@H](Cc2c[nH]c3ccccc23)NC(=O)[C@@H]2Cc3ccccc3CN2)c(C)c1` gave aSyn UTR inh 22.7, IEC-6 cytotox 31.5*, KLF5 inh 52.1 and IEC-6 tox confirm 6.2.
CN(Cc1nc(-c2cnccn2)no1)Cc1n[nH]c2c1CCCC2 was read as BaF3 parental 5.2, aSyn UTR inh -19.1, IEC-6 cytotox 3.7, APP 5UTR inh 4.0, KLF5 inh -15.4 and Ba/F3 V617F tox 3.0.
`Cc1ccc(-c2[nH]c3ccccc3c2C(C[N+](=O)[O-])c2ccco2)cc1` (stereo unspecified) gave BaF3 parental 3.3, aSyn UTR inh 27.0, IEC-6 cytotox 24.8*, APP 5UTR inh -14.2, KLF5 inh 10.5, Ba/F3 V617F tox 0.2 and IEC-6 tox confirm 9.7.
Cc1c(C(=O)N2CCOCC2)[nH]c2c1C(=O)CC(c1ccccc1Cl)C2 (stereo unspecified) was read as BaF3 parental 83.7*, aSyn UTR inh 4.1, IEC-6 cytotox 59.7*, APP 5UTR inh 85.0*, KLF5 inh 60.8, Ba/F3 V617F tox 85.0* and IEC-6 tox confirm 48.0*.
`CCN(CC(=O)Nc1c(F)cccc1F)C(=O)c1cc(S(=O)(=O)N2CCOCC2)ccc1N1CCCC1` gave aSyn UTR inh 39.9.
Screening COC(=O)c1ccc(Nc2cc(C)nc3ccc(C)cc23)cc1 returned BaF3 parental 3.2, aSyn UTR inh 53.2, IEC-6 cytotox 26.1*, KLF5 inh 35.0, Ba/F3 V617F tox 10.9 and IEC-6 tox confirm 27.0*.
For CCCCn1c(SCc2c(C)noc2C)nc2cc(S(N)(=O)=O)ccc21 the results were BaF3 parental 62.3*, aSyn UTR inh -40.3, IEC-6 cytotox 30.3*, APP 5UTR inh -10.8, KLF5 inh -24.8, Ba/F3 V617F tox 68.2* and IEC-6 tox confirm 7.3.
`Cc1ccc(NC(=O)c2ccc(S(=O)(=O)N3CCOCC3)cc2)cc1` gave aSyn UTR inh -20.0, IEC-6 cytotox -0.6 and KLF5 inh -8.4.
Cc1cccc(/C=N/NC(=O)c2c(-c3ccccc3)noc2C)c1O was read as aSyn UTR inh 62.3*, IEC-6 cytotox 26.9*, KLF5 inh 44.0 and IEC-6 tox confirm 48.0*.
`CN1CCN(CC(=O)Nc2nc3c(s2)CCCC3)CC1` gave BaF3 parental 1.5, aSyn UTR inh -18.1, IEC-6 cytotox 2.5, KLF5 inh -3.0 and Ba/F3 V617F tox -3.6.
Screening O=C(CCc1ccccc1)Nc1cc2c3c(c1)CC(=O)N3CCC2 returned aSyn UTR inh 2.6.
Screening CCOC(=O)CSC1=C(C#N)C(c2ccc(C)o2)CC(=O)N1 (stereo unspecified) returned BaF3 parental 79.3*, aSyn UTR inh 78.1*, IEC-6 cytotox 82.9*, APP 5UTR inh 94.9*, KLF5 inh 54.6, Ba/F3 V617F tox 73.7* and IEC-6 tox confirm 59.0*.
Screening COc1cccc(-c2cc(=O)c3cc(NC(=O)c4ccc(N(C)C)cc4)ccc3[nH]2)c1 returned BaF3 parental 97.2*, aSyn UTR inh 115.0*, IEC-6 cytotox 70.7*, APP 5UTR inh 92.0*, KLF5 inh 34.6, Ba/F3 V617F tox 91.1* and IEC-6 tox confirm 70.5*.
`COc1ccc(NC(C)=O)c(C)c1` gave BaF3 parental 8.5, aSyn UTR inh 8.4, IEC-6 cytotox -6.0, APP 5UTR inh -3.8, KLF5 inh -1.0 and Ba/F3 V617F tox 0.5.
Screening C1CCC(c2nn3c(-c4n[nH]c5c4CCC5)nnc3s2)CC1 returned BaF3 parental 6.8, aSyn UTR inh inconclusive, IEC-6 cytotox -4.4, APP 5UTR inh 11.4, KLF5 inh -20.6 and Ba/F3 V617F tox 3.6.
For OCCCNc1c2ccccc2nc2ccccc12 the results were aSyn UTR inh -154.8, IEC-6 cytotox 39.1*, KLF5 inh 35.4 and IEC-6 tox confirm 26.2*.
Screening COc1ccc(-c2csc(Nc3ncccc3C)n2)cc1OC returned BaF3 parental 3.9, aSyn UTR inh -172.0, IEC-6 cytotox 3.3, APP 5UTR inh -31.0, KLF5 inh -102.7 and Ba/F3 V617F tox 1.9.
For COc1cc(-c2noc(C)c2-c2ccc3[nH]ccc3c2)cc(OC)c1OC the results were aSyn UTR inh -10.5, IEC-6 cytotox 89.0*, KLF5 inh 41.1 and IEC-6 tox confirm 59.9*.
